Assay results reported in PubChem BioAssay (Tox21).
Inconclusive results are not listed. The source made the active and inactive calls. Unless noted, calls come from the whole dose curve.

What was measured:
[1] = Nuclear factor erythroid 2-related factor 2/antioxidant responsive element (Nrf2/ARE) small molecule agonists: qHTS cell viability counter screen in human keratinocytes (AID 1919968; active = well fitted curve in the direction sought with a large enough effect in the repeat runs; an effect the other way counts as inactive or inconclusive; note: nearly all actives have a fitted effect of over 55% in size)
In short: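 Fluorescence read-out from CellTiter-Fluor after 1 h at 37 C. Wells held HaCaT-derived ARE-luciferase reporter cells (1,500/well) treated 23 h with DMSO-dissolved compounds. Run in the same wells as the luciferase agonist read.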

[2] = target: Gonadotropin-releasing hormone receptor (Homo sapiens) (UniProt P30968); assay: Human gonadotropin-releasing hormone receptor (GnRHR) small molecule agonists, calcium flux assay in GnRHR-HEK293 cells (AID 1920063); note: nearly all actives have a fitted effect of over 35% in size
In short: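 Calcium-dye fluorescence, Ex/Em=480/540, recorded every 1 sec over 3 min after compound addition to GnRHR-HEK293 cells. Cells had been seeded 18 hours earlier and dye-loaded for 1 hour at 37 C. Fifteen concentrations, triplicates.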

[3] = target: KiSS-1 receptor (Homo sapiens) (UniProt Q969F8); assay: Human kisspeptin (KISS1R) small molecule agonists, calcium flux assay in KISS1R-HEK293 cells (AID 1920064; active = well fitted curve in the direction sought with a large enough effect in the repeat runs; an effect the other way counts as inactive or inconclusive)
In short: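 Calcium flux read-out: kinetic fluorescence at Ex/Em=480/540, 1 s intervals over 3 min, after pin-tool compound addition to dye-loaded KISS1R-HEK293 cells. Fifteen concentrations, triplicates.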

[4] = G protein-coupled receptor (GPCR) small molecule agonists, calcium flux assay: HEK293 wild type cell line counter screen (AID 1920065)
In short: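 Agonist mode; 18 h seeding at 37 C, 1 h dye load at 37 C; compounds pinned from DMSO, ATP as positive control; kinetic fluorescence 480/540 nm, 3 min, 1 s reads; 15 concentrations, triplicate.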

[5] = p53 small molecule agonists, cell-based qHTS assay with human liver microsomes (AID 1963577)
In short: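 Compounds act here after metabolic activation: human liver microsomes and NADPH, both at 0.5 mg/mL final, were co-added to p53RE-bla cells. Incubation ran 16 h at 37 C, followed by LiveBLAzer detection.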

[6] = p53 small molecule agonists, cell-based qHTS assay with rat liver microsomes (AID 1963578)
In short: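 Read-out is beta-lactamase reporter fluorescence (LiveBLAzer, 2 h, room temperature, dark) in p53RE-bla cells treated 16 h at 37 C with compound, rat liver microsomes and NADPH, both 0.5 mg/mL final.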

[7] = p53 small molecule agonists, cell-based qHTS assay with human liver microsomes: qHTS cell viability counter screen (AID 1963579); note: nearly all actives have a fitted effect of over 45% in size
In short: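 Cells carrying the p53 response-element beta-lactamase reporter are treated for 16 h at 37 C with test compounds in the presence of human liver microsomes and NADPH (both 0.5 mg/mL final); ATP-based CellTiter-Glo luminescence then reports viability.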

[8] = p53 small molecule agonists, cell-based qHTS assay with rat liver microsomes: qHTS cell viability counter screen (AID 1963580); note: nearly all actives have a fitted effect of over 45% in size
In short: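 Rat liver microsome (0.5 mg/mL final) and NADPH (0.5 mg/mL final) co-incubation with compounds for 16 h at 37 C on HCT-116 p53RE-bla cells; cytotoxicity taken from intracellular ATP luminescence.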

[9] = p53 small molecule agonists, cell-based qHTS assay: qHTS cell viability counter screen (AID 1963581); note: nearly all actives have a fitted effect of over 45% in size
In short: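 Cytotoxicity read-out: ATP-based luminescence (CellTiter-Glo, 30 min RT) measured in the same wells as the p53 reporter assay, HCT-116 p53RE-bla cells, 16 h compound exposure at 37 C.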

[10] = p53 small molecule agonists, cell-based qHTS assay (AID 1963582; active = well fitted activation curve with a large enough effect in the signal ratio in the repeat runs, not every such curve was filed as active; the % refers to the signal ratio)
In short: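 Fluorescence intensity read-out of a beta-lactamase reporter under a p53 response element. Cells were exposed to DMSO-dissolved compounds for 16 h at 37 C, then developed with FRET substrate for 2 h at RT.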

[11] = target: 5-hydroxytryptamine receptor 2A (Homo sapiens) (UniProt P28223); assay: 5-hydroxytryptamine receptor 2A (HTR2A) small molecule antagonists, cell-based qHTS assay (AID 1963586); note: nearly all actives have a fitted effect of over 45% in size
In short: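 CHO cells stably expressing human HTR2A were plated for 18 h at 37 C, then loaded with calcium dye for 1 h. Compounds were preincubated 5 min at room temperature before DOI (4 nM solution) was added. Kinetic fluorescence was read for 3 min.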

[12] = target: 5-hydroxytryptamine receptor 2A (Homo sapiens) (UniProt P28223); assay: 5-hydroxytryptamine receptor 2A (HTR2A) small molecule agonists, cell-based qHTS assay (AID 1963587); note: nearly all actives have a fitted effect of over 30% in size
In short: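 Kinetic calcium-flux fluorescence (2 min, 1 sec intervals) after compound addition in agonist mode. HTR2A-CHO cells were cultured 18 h, then dye-loaded 1 h at 37 C.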

[13] = target: Muscarinic acetylcholine receptor M1 (Homo sapiens) (UniProt P11229); assay: Cholinergic receptor muscarinic 1 (CHRM1) small molecule antagonists, cell-based qHTS assay (AID 1963588); note: nearly all actives have a fitted effect of over 40% in size
In short: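 Compounds were tested at 15 concentrations in three independent runs. Dye-loaded CHRM1-CHO cells were exposed 5 min at room temperature before stimulation by acetylcholine added at 50nM. Intracellular calcium was read kinetically on FDSS for 3 min.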

[14] = target: Muscarinic acetylcholine receptor M1 (Homo sapiens) (UniProt P11229); assay: Cholinergic receptor muscarinic 1 (CHRM1) small molecule agonists, cell-based qHTS assay (AID 1963589); note: nearly all actives have a fitted effect of over 35% in size
In short: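 Calcium flux read-out: kinetic fluorescence at 1 sec intervals after pin-tool compound addition to dye-loaded CHRM1-CHO cells (human M1). Agonist mode; 15 concentrations tested in triplicate independent runs.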

[15] = cAMP Responsive Elements (CRE) small molecule agonists, cell-based qHTS assay (AID 1963590)
In short: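 Beta-lactamase reporter readout: LiveBLAzer B/G FRET substrate, 2 h at room temperature, added after 3 h compound treatment of CRE-bla HEK 293T cells at 37 C/5% CO2.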

[16] = cAMP Responsive Elements (CRE) small molecule antagonists, cell-based qHTS assay (AID 1963591; active = well fitted inhibition curve with a large enough effect in the signal ratio in the repeat runs, not every such curve was filed as active; the % refers to the signal ratio)
In short: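 HEK293T CRE-bla; 18 h preincubation; compound pin-transfer; NKH477 0.25 uM final, 3 h, 37 C; LiveBLAzer FRET substrate 2 h RT.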

[17] = target: Beta-2 adrenergic receptor (Homo sapiens) (UniProt P07550); assay: Adrenergic beta2 receptor (ADRB2) small molecule agonists, cell-based qHTS assay (AID 1963593);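 note: CHO cells stably overexpressing human ADRB2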
In short: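 CHO cells stably over-expressing ADRB2 were plated overnight at 37C, then dosed with compounds plus a stimulation mix containing 100uM IBMX and 25uM Ro-20-1724 for 0.5hr at room temperature. cAMP was measured by HTRF competition, 1hr.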

[18] = target: D(2) dopamine receptor (Homo sapiens) (UniProt P14416); assay: Dopamine D2 receptor (DRD2) small molecule agonists, cell-based qHTS assay (AID 1963594); note: nearly all actives have a fitted effect of over 35% in size
In short: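 cAMP accumulation in DRD2-HEK293 cells measured by HTRF after 1 h detection; compounds added 10 min before NKH477 (200nM […]) forskolin-analogue stimulation, 30 min at room temperature, with Ro20-1724 present at 0.1 mM final.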

[19] = target: D(2) dopamine receptor (Homo sapiens) (UniProt P14416); assay: Dopamine D2 receptor (DRD2) small molecule antagonists, cell-based qHTS assay (AID 1963595; active = well fitted inhibition curve with a large enough effect in the signal ratio in the repeat runs, with a control signal flat; the % refers to the signal ratio)
In short: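 In this cell-based antagonist screen, compounds act for 10 min at room temperature before a 30 min challenge with 12 nM quinpirole and 200 nM NKH477. cAMP is quantified by HTRF competition in DRD2-HEK293 cells containing 0.1 mM Ro20-1724.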

[20] = target: Beta-2 adrenergic receptor (Homo sapiens) (UniProt P07550); assay: Adrenergic beta2 receptor (ADRB2) small molecule antagonists, cell-based qHTS assay (AID 1963592); note: series mostly up to about 92 µM; nearly all actives have a fitted effect of over 50% in size
In short: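 Assay format: CHO-ADRB2 cells, 18-20hr seeding at 37C/5% CO2, then compound plus 1nM isoproterenol agonist mix for 0.5hr RT. Homogeneous time-resolved fluorescence cAMP detection after 1hr, expressed as 665/615 nm ratio.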

Measured: Potency

5-hydroxytryptamine receptor 2A (Homo sapiens), sequence (P28223 whole entry, looked up): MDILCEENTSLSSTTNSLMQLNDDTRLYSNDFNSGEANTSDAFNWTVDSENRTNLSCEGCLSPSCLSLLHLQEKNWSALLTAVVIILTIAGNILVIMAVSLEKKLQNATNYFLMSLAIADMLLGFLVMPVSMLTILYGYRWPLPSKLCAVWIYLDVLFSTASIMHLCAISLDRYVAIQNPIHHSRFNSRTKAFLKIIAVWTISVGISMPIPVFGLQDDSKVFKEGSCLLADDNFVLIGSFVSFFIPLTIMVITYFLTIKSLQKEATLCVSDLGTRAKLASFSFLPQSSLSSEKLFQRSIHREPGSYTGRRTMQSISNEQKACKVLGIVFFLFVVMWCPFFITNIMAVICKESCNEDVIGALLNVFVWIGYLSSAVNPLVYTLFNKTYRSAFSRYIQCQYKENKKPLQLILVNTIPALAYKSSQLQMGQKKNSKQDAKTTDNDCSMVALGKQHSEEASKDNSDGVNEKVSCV
Beta-2 adrenergic receptor (Homo sapiens), sequence (P07550 whole entry, looked up): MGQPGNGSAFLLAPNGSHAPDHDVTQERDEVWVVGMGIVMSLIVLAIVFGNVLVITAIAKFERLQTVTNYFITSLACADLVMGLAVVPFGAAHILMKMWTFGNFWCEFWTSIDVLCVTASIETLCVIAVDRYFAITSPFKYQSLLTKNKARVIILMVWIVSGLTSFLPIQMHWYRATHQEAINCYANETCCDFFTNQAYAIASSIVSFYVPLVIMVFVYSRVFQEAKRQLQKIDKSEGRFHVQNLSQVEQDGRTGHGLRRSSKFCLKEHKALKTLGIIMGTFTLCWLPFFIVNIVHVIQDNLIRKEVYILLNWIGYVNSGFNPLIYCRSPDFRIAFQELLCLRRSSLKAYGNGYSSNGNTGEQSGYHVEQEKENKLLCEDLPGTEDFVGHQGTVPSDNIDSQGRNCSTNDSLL
Gonadotropin-releasing hormone receptor (Homo sapiens), sequence (P30968 whole entry, looked up): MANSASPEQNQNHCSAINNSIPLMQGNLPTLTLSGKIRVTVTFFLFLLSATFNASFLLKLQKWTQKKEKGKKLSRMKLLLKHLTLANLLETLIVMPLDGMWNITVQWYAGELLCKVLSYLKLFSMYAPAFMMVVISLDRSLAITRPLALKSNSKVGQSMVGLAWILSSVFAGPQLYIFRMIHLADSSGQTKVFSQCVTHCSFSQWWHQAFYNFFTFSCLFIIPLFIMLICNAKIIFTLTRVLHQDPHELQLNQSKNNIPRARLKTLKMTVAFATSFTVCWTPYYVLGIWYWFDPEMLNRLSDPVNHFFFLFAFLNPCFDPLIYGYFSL
KiSS-1 receptor (Homo sapiens), sequence (Q969F8 whole entry, looked up): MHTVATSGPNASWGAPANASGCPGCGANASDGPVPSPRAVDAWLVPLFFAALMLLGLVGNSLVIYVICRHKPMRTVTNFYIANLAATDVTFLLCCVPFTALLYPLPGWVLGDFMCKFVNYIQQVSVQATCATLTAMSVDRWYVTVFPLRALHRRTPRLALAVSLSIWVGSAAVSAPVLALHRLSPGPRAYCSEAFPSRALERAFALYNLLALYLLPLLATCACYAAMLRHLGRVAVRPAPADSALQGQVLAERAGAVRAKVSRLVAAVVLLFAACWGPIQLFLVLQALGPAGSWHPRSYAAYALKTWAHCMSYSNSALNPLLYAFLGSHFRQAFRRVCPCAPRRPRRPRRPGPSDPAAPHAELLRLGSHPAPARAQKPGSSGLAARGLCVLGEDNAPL
Muscarinic acetylcholine receptor M1 (Homo sapiens), sequence (P11229 whole entry, looked up): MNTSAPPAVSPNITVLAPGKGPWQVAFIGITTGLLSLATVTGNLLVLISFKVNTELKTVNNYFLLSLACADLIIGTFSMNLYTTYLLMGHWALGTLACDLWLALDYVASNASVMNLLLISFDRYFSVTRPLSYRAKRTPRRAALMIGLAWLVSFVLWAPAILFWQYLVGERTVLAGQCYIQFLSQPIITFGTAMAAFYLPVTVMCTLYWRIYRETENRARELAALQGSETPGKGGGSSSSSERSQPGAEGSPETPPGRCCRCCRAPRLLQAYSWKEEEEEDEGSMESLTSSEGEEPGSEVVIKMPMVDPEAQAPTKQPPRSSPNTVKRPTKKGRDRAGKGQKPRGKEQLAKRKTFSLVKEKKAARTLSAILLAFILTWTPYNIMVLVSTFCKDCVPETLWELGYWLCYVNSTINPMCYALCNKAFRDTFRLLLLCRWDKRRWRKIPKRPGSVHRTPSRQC
D(2) dopamine receptor (Homo sapiens), sequence (P14416 whole entry, looked up): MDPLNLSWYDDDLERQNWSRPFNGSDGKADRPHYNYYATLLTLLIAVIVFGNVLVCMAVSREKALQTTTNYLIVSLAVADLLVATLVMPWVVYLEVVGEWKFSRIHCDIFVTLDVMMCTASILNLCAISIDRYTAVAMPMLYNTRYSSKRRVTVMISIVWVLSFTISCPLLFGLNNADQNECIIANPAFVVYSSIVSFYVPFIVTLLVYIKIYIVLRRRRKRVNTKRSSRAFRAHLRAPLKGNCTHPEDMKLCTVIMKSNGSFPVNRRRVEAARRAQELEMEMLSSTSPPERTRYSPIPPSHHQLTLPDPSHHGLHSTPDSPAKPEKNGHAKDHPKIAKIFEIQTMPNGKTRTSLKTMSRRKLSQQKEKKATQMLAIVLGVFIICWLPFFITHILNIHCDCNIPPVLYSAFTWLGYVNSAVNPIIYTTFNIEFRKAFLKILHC

CCCC(C)C(=O)OCC (configuration not stated)
not listed: [20]
inactive: all other assays above

CC(=O)CC(C)C
not listed: [2] | [3] | [10] | [11]
inactive: all other assays above

CCCCC
not listed: [2] | [3] | [5] | [6] | [17]
inactive: all other assays above

CCOC(=O)C1=C(C)NC(C)=C(C(=O)OC)C1c1cccc(Cl)c1Cl (configuration not stated)
not listed: [11] | [12] | [13] | [14] | [17]
inactive: all other assays above

CCC(C)(CCCC(C)C)OC(C)=O (configuration not stated)
not listed: [17]
inactive: all other assays above

CC1(C)[C@H]2CC[C@]1(C)C(=O)C2
inactive: [1] | [4] | [5] | [6] | [7] | [8] | [9] | [16] | [20] | [17] | [18]

CCn1ccnc1CC1COc2ccccc2O1 (configuration not stated)
not listed: [17] | [18]
inactive: all other assays above

O=C(CCCN1CCN(c2ccccn2)CC1)c1ccc(F)cc1
not listed: [11] | [17] | [18] | [19]
inactive: all other assays above

COCCCN1CCC(NC(=O)c2cc(Cl)c(N)c3c2OCC3)CC1
not listed: [10]
inactive: all other assays above

C[C@@H]1O[C@@H](O[C@@H]2[C@@H](O)[C@H](OCCc3ccc(O)c(O)c3)O[C@H](CO[C@@H]3O[C@H](CO)[C@@H](O)[C@H](O)[C@H]3O)[C@H]2OC(=O)/C=C/c2ccc(O)c(O)c2)[C@H](O)[C@H](O)[C@H]1O
not listed: [11] | [15] | [17] | [18] | [20]
inactive: all other assays above

COCCOC(=O)C1=C(C)NC(C)=C(C(=O)OC/C=C/c2ccccc2)C1c1cccc([N+](=O)[O-])c1 (configuration not stated)
not listed: [17]
inactive: all other assays above

CCCc1ccc(O)c(OC)c1
not listed: [2] | [3] | [10] | [11] | [16] | [17] | [20]
inactive: all other assays above

CCOc1ccccc1O[C@H](c1ccccc1)[C@H]1CNCCO1
not listed: [11] | [12] | [13] | [17] | [18] | [20]
inactive: all other assays above

OC(CCN1CCCCC1)(c1ccccc1)c1ccccc1
not listed: [13] | [17] | [20]
inactive: all other assays above

COc1cc(OC)nc(NC(=O)NS(=O)(=O)Nc2ccccc2C(=O)N(C)C)n1
inactive: [1] | [4] | [5] | [7] | [8] | [9] | [11] | [12] | [13] | [14] | [18]

CC[N+](CC)(CC)Cc1ccccc1
not listed: [17] | [18]
inactive: all other assays above

Cc1cccc(Oc2ccccc2)c1
not listed: [11] | [15] | [17]
inactive: all other assays above
